Source: PubChem BioAssay AID588344 (National Center for Advancing Translational Sciences (NCATS), 2011)
The list shows a part of the results. Results filed as inconclusive are left out. The source made the active and inactive calls. Calls come from the whole dose curve; as a rule, active = well fitted inhibition curve with a large enough effect; inconclusive = small, poorly fitted or top-dose-only effect; inactive = flat fitted curve, though single readings scatter.

Each compound was assayed against Histone-lysine N-methyltransferase EHMT2 (Homo sapiens) (UniProt Q96KQ7) (assay: qHTS Assay for Inhibitors of Histone Lysine Methyltransferase G9a: Hit Confirmation). Conditions: G9a H3K9 monomethylation, AlphaScreen, 2 h.
Chain of Histone-lysine N-methyltransferase EHMT2 (Homo sapiens) (Q96KQ7 913-1193 limits assumed): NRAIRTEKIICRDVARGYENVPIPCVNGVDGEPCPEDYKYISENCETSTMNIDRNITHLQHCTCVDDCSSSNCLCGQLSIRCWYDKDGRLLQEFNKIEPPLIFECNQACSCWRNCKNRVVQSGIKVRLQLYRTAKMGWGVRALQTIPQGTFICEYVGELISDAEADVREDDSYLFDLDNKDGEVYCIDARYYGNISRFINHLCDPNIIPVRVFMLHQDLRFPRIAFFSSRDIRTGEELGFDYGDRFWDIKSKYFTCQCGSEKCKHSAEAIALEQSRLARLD
Excerpt: Methylated lysines, on the N-terminal tails of histone proteins serve as epigenetic markers to recruit factors that can then modify local chromatin structure to lead to functional consequences. G9a and other members of the SUV39 family of the SET domain-containing superfamily of histone lysine methyltransferases (HMT) have been identified to specifically methylate Lys9 of histone H3 (H3K9). G9a catalyzes the mono- and di-methylation of H3K9 in mammalian euchromatic regions, where the resulting H3K9me2 is indicative of transcriptional repression. […] The inhibition of G9a will result in transcriptional activation and work synergistically with DNA methyltransferase and histone deacetylase inhibitors, to kill cancer cells. This qHTS assay for identification of G9a inhibitors is a chemiluminescence based AlphaScreen (PerkinElmer). Methylation of biotinylated-histone peptide is measured through specific antibody-based detection, in conjunction with streptavidin-coated donor and anti-IgG antibody-coated acceptor beads. The method is particularly well suited for detection of inhibitors acting by the desired histone peptide competitive mechanism and is applicable to testing other HMTs. Although AlphaScreen has significant advantages with its utility in a variety of epigenetic target assays, the primary screening data provided in this deposition should be used with caution due to the prevalence of screening artifacts. An AlphaScreen counterscreen is highly recommended to be run against any putative actives to eliminate non specific artifacts. Alternatively, one can use other AlphaScreen assays in PubChem to filter out promiscuous hits. Quinn et al. A chemiluminescence-based method for identification of histone lysine methyltransferase inhibitors. Mol Biosyst 6(5): 782-8. 2010. PMID: 20567762 [2] Baell,Holloway. New substructure filters for removal of pan assay interference compounds (PAINS) from screening libraries and for their exclusion in bioassays. J Med Chem. 53(7):2719-40. 2010. PMID: 20131845 NIH Chemical Genomics Center [NCGC] NIH Molecular Libraries Probe Production Network [MLPCN] MLPCN Grant: MH084681-02 Assay Submitter (PI): Structural Genomic Consortium - Toronto, Peter Brown
To each well, 2 uL of HMT enzyme (final 20 nM) will be added using a nanoliter dispenser. The G9a- and GLP-inhibitor BIX-01294 will be used as an intraplate control, with a 16-point titration in duplicate. A Kalypsys pin-tool will be employed to transfer 23 nL of library compound solution in DMSO to each well. Following a 15 min incubation of enzyme with compounds at room temperature, 1 uL mixture of b-H3K9 peptide substrate (final 500 nM) and SAM cofactor (final 20 uM) will be added. Reactions are allowed to proceed at room temperature for 2 hours. Methylated b-H3K9 peptide product is detected with 0.5 ug/mL rabbit polyclonal anti-monomethyl histone H3K9 antibody (Abcam Inc., Cambridge, MA) and 20 ug/mL each streptavidin-coated donor and anti-rabbit IgG acceptor AlphaScreen beads. Antibody and beads will be added in a 1 uL dispense, for a final volume of 4 uL, and plates will be incubated protected from the light for 10 min at room temperature. Microplates will then be read on an EnVision multilabel plate reader using the 1,536 plate HTS AlphaScreen aperture (excitation time 80 ms, measurement time 240 ms).
Note: nearly all actives have a fitted effect of over 65% in size.
Potency is the fitted concentration of half-maximal effect.

Potency, active:
CCOC(=O)c1ccc(-n2c(CCC(=O)O)ccc2-c2ccccc2)cc1 31.6 µM
Cc1ccccc1C(=O)Nc1ccc(N2CCCCCC2)cc1 2.83 µM
COCCCNCC(=O)Nc1sc(C)c(C)c1C(=O)OC 31.6 µM
CCOc1ccc(NC(=O)c2c(NC(=O)Cc3ccccc3)sc3c2CCC(C)C3)cc1 (stereo unspecified) 2.57 µM
CCCCNC(=O)CSc1nc2ccc(NC(=O)CSc3nnc(N)s3)cc2s1 1.42 µM
Cc1ccc(-c2cnc(NCc3ccc(C(C)C)cc3)n2C)cc1 31.6 µM
c1ccc(-c2nnc3n2NC(c2ccc4c(c2)OCO4)S3)cc1 (stereo unspecified) 0.178 µM
CCOC(=O)c1ccc(NC(=O)CSc2ncccn2)cc1 0.632 µM
CCOC(=O)N1CCc2c(sc(NCc3cccc(F)c3)c2C(=O)Nc2ccccc2OCC)C1 4.57 µM
CCc1ccc(NC2Nc3cc(C)nn3S2)cc1 (stereo unspecified) 1.78 µM
CCOC(=O)N1CCN(C(c2cccnc2)c2ccc3cccnc3c2O)CC1 (stereo unspecified) 0.159 µM
CC(NC(=O)c1ccco1)C(=O)Nc1nc(-c2ccccn2)cs1 (stereo unspecified) 7.96 µM
CCOC(=O)c1c(NC(=O)COc2cc(C)ccc2C(C)C)sc(C)c1C 5.64 µM
CCOc1ccc(NC(=O)c2c(NC(=O)Cc3ccccc3)sc3c2CCCCC3)cc1 4.57 µM
CCn1c(SCC(=O)Nc2cccc(F)c2)nnc1-c1cc2cc(Br)ccc2o1 5.01 µM
CCc1ccc(Nc2ncc3c(n2)CC(c2ccco2)CC3=O)cc1 (stereo unspecified) 31.6 µM
